Reference: PubChem BioAssay (EPA / NIEHS)
Active and inactive are the calls of the source. The calls were made as follows: active = hit-call score of the fitted dose curve at least 0.9, where 1 is the maximum; inactive = score below 0.9.

Columns and labels:
[1] = read-out: flavin-containing dimethylaniline monooxygenases 3 (FMO3), FMO3 (gene 2328); experiment: LTEA_HepaRG_FMO3: Life Technologies and Expression Analysis (LTEA) Assay for flavin-containing dimethylaniline monooxygenases 3 (FMO3) using HepaRG (AID 2283453); details: mRNA level, 48 h; actives raise or lower the signal;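 as to AC50: differentiated human HepaRG liver cells in serum-free induction medium; FMO3 transcript by TaqMan qRT-PCR normalized to ACTB GAPDH and POLR2A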
Procedure, shortened: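 Eight-point concentration-response in serum-free HepaRG cultures (top 100 uM, 0.5% DMSO, 48 h). Read-out: FMO3 mRNA level normalized to three endogenous control genes, fitted bidirectionally versus vehicle.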

[2] = read-out: Cytochrome P450 (CYP1A1), CYP1A1 (gene 1543); experiment: LTEA_HepaRG_CYP1A1: Life Technologies and Expression Analysis (LTEA) Assay for Cytochrome P450 (CYP1A1) using HepaRG (AID 2283454); details: mRNA level, 48 h; actives raise or lower the signal
Procedure, shortened: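 CYP1A1 transcript levels measured by Fluidigm qRT-PCR against three housekeeping genes, 48 h after chemical dosing of human HepaRG cells (highest concentration 100 uM, half-log steps, 0.5% DMSO vehicle). Gain or loss of signal fitted relative to DMSO.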

[3] = read-out: CFLAR gene, CFLAR (gene 8837); experiment: LTEA_HepaRG_CFLAR: Life Technologies and Expression Analysis (LTEA) Assay for CFLAR gene using HepaRG (AID 2283455); details: mRNA level, 48 h; actives raise or lower the signal
Procedure, shortened: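 Gain- or loss-of-signal changes in CFLAR transcript were fitted bidirectionally relative to 0.5% DMSO. Cells (HepaRG, duplicate wells) were dosed for 48 h across eight half-log concentrations topping at 100 uM; quantitation by TaqMan qRT-PCR.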

[4] = read-out: Forkhead box O1 (FOXO1), FOXO1 (gene 2308); experiment: LTEA_HepaRG_FOXO1: Life Technologies and Expression Analysis (LTEA) Assay for Forkhead box O1 (FOXO1) using HepaRG (AID 2283456); details: mRNA level, 48 h; actives raise or lower the signal
Procedure, shortened: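 Using one lot of HepaRG hepatic cells kept in 0.5% DMSO, the team applied test chemicals in duplicate, half-log dilutions from 100 uM, for 48 h. Expression, normalised to ACTB/GAPDH/POLR2A, was compared with vehicle in either direction.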

[5] = CEETOX_H295R_TESTO: CeeTox H295R High-throughput Steroidogenesis Assay for Testosterone (TESTO) (AID 2283457); details: actives raise or lower the signal
Procedure, shortened: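 Testosterone secreted into the medium over 48 h by H295R cells (maximum passage 10) was quantified by LC-MS/MS after MTBE extraction. Fitted in both directions against DMSO, with concentrations diluted until MTT viability was ≥70%.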

[6] = read-out: growth arrest and DNA damage 45 (GADD45A), GADD45A (gene 1647); experiment: LTEA_HepaRG_GADD45A: Life Technologies and Expression Analysis (LTEA) Assay for growth arrest and DNA damage 45 (GADD45A) using HepaRG (AID 2283458); details: mRNA level, 48 h; actives raise or lower the signal
Procedure, shortened: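 HepaRG, 48 h exposure, 8 conc. (top 100 uM, half-log steps), 0.5% DMSO vehicle, duplicates. Read-out: qRT-PCR mRNA level, housekeeping-normalized (ACTB/GAPDH/POLR2A). Curves fit bidirectionally vs DMSO baseline.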

[7] = read-out: Forkhead box O3 (FOXO3), FOXO3 (gene 2309); experiment: LTEA_HepaRG_FOXO3: Life Technologies and Expression Analysis (LTEA) Assay for Forkhead box O3 (FOXO3) using HepaRG (AID 2283459); details: mRNA level, 48 h; actives raise or lower the signal
Procedure, shortened: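 Gene-expression endpoint: FOXO3 transcript level by qRT-PCR in HepaRG cultures treated 48 h with chemicals up to 100 uM (half-log, 0.5% DMSO vehicle).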

[8] = read-out: ABC Transporter (ABCB1), ABCB1 (gene 5243); experiment: LTEA_HepaRG_ABCB1: Life Technologies and Expression Analysis (LTEA) Assay for ABC Transporter (ABCB1) using HepaRG (AID 2283460); details: mRNA level, 48 h; actives raise or lower the signal
Procedure, shortened: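 Human liver HepaRG line treated 48 h with up to 100 uM compound (eight half-log points, 0.5% DMSO); ABCB1 mRNA change fitted bidirectionally against DMSO controls.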

[9] = read-out: growth arrest and DNA damage 45 (GADD45B), GADD45B (gene 4616); experiment: LTEA_HepaRG_GADD45B: Life Technologies and Expression Analysis (LTEA) Assay for growth arrest and DNA damage 45 (GADD45B) using HepaRG (AID 2283461); details: mRNA level, 48 h; actives raise or lower the signal
Procedure, shortened: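 Transcript level quantified by Fluidigm TaqMan qRT-PCR with three housekeeping genes for normalization, analyzed for up- or down-regulation against 0.5% DMSO. HepaRG cultures dosed 48 h at eight half-log concentrations up to 100 uM, duplicates.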

[10] = read-out: ABC Transporter (ABCC3), ABCC3 (gene 8714); experiment: LTEA_HepaRG_ABCC3: Life Technologies and Expression Analysis (LTEA) Assay for ABC Transporter (ABCC3) using HepaRG (AID 2283462); details: mRNA level, 48 h; actives raise or lower the signal
Procedure, shortened: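 Transcript level by TaqMan qRT-PCR, normalised to three housekeeping genes, fitted in both directions relative to vehicle. Chemicals tested in duplicate at eight half-log concentrations up to 100 uM for 48 h on HepaRG cells (0.5% DMSO).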

Measured: AC50

CCN(CC)CCOc1ccc(C(=C(Cl)c2ccccc2)c2ccccc2)cc1
active: [1] 22 µM | [8] 79.9 µM
inactive: all other assays above

CC1=C(C)S(=O)(=O)CCS1(=O)=O
inactive: [3] | [4] | [5] | [6]
active: [1] 90.9 µM | [2] 50 µM | [7] 14.7 µM | [8] 50 µM | [9] 88.8 µM

CCCCCCCCCCCCCCCCO
active: [2] 8.36 µM
not listed: [5] | [10]
inactive: all other assays above

Cc1c(C)c2c(c(C)c1O)CCC(C)(COc1ccc(CC3SC(=O)NC3=O)cc1)O2 (centres undefined)
active: [1] 93 µM | [2] 27.5 µM | [6] 0.262 µM | [7] 88.4 µM | [9] 37.7 µM
inactive: all other assays above

CCCCCCCCCCCCCCOS(=O)(=O)O
active: [2] 72.7 µM
not listed: [5]
inactive: all other assays above

CCOCCOCCO
not listed: [5] | [10]
inactive: all other assays above

CC(C)c1cccc(C(C)C)c1NC(=O)NS(=O)(=O)c1cc(C(C)(C)O)co1
active: [8] 6.65 µM
not listed: [5] | [10]
inactive: all other assays above

CC(=O)OCC(COC(C)=O)OC(C)=O
active: [2] 12 µM
not listed: [5] | [10]
inactive: all other assays above

Oc1ccccc1O
not listed: [5] | [10]
inactive: all other assays above

C/C=C/C=C/C(=O)O
active: [2] 76.6 µM | [6] 0.246 µM
not listed: [5]
inactive: all other assays above

S=c1[nH]c2ccccc2s1
active: [2] 10.1 µM
not listed: [5]
inactive: all other assays above

O=C(O)c1cccnc1
not listed: [5] | [10]
inactive: all other assays above

Cc1cn([C@H]2C=C[C@@H](CO)O2)c(=O)[nH]c1=O
active: [2] 69.4 µM
not listed: [5] | [10]
inactive: all other assays above

OCC(O)CO
not listed: [5] | [10]
inactive: all other assays above

CO[C@@H]1COCC[C@@H]1N[C@@H]1CC[C@@](C(=O)N2CCc3ncc(C(F)(F)F)cc3C2)(C(C)C)C1
not listed: [5]
inactive: all other assays above

O=C(O)CN(CC(=O)O)CC(=O)O
active: [2] 79.4 µM
not listed: [5] | [10]
inactive: all other assays above

COC(=O)CCC(=O)OC
active: [2] 50 µM
not listed: [5] | [10]
inactive: all other assays above

CCCCc1nc2cccnc2n1Cc1ccc(-c2ccccc2-c2nnn[nH]2)cc1
active: [2] 50 µM | [8] 50 µM
not listed: [5] | [10]
inactive: all other assays above

CCC(C)N(C)C(=O)c1cc2ccccc2c(-c2ccccc2Cl)n1 (centres undefined)
active: [2] 37.7 µM | [8] 5.38 µM
inactive: all other assays above

CCCC[C@H]1CN(CC2CCOCC2)C(=O)OC12CCN(C1(C)CCN(C(=O)c3c(C)ncnc3C)CC1)CC2
not listed: [5] | [10]
inactive: all other assays above

CC(C)OC(=O)C(C)(C)Oc1ccc(C(=O)c2ccc(Cl)cc2)cc1
active: [2] 50 µM | [6] 0.0536 µM
not listed: [5] | [10]
inactive: all other assays above

CC(C)(O)c1ccc(CNC(=O)c2cccnc2Oc2ccc(F)cc2)cc1
active: [2] 67.4 µM
not listed: [5]
inactive: all other assays above

C#CC(O)C(CC)CCCC (centres undefined)
active: [2] 73.1 µM
not listed: [5]
inactive: all other assays above

O=C(N[C@@H](c1ccccc1)[C@@H]1CCCCN1)c1cccc(C(F)(F)F)c1Cl
inactive: [2] | [6]
active: [1] 53.7 µM | [3] 77.2 µM | [4] 75.9 µM | [7] 73.4 µM | [8] 89.9 µM | [9] 50 µM | [10] 12.9 µM

NC1CCCCC1
not listed: [5] | [10]
inactive: all other assays above

NC(=Nc1ccccc1)Nc1ccccc1
active: [2] 50 µM
not listed: [5] | [10]
inactive: all other assays above

O=Cc1ccccc1C=O
active: [2] 18.5 µM
not listed: [5] | [10]
inactive: all other assays above

C=CCCCCCCCCCCCC
not listed: [5] | [10]
inactive: all other assays above

O=C1O[C@H]([C@H](O)CO)C(O)=C1O
active: [2] 64.4 µM
not listed: [5]
inactive: all other assays above

CN(C)CCCN(C)CCCN(C)C
not listed: [5]
inactive: all other assays above

CC(C)NCC(O)c1ccc(O)c(O)c1 (centres undefined)
active: [1] 0.451 µM | [2] 0.147 µM | [3] 0.238 µM
not listed: [5] | [7]
inactive: all other assays above

CC(C)c1cccc(C(C)C)c1
active: [2] 66.1 µM
not listed: [3] | [5] | [10]
inactive: all other assays above

Cc1ccc(-c2cc(C(F)(F)F)nn2-c2ccc(S(N)(=O)=O)cc2)cc1
active: [1] 76.8 µM | [2] 12.5 µM | [3] 78.3 µM | [4] 77.2 µM | [7] 93.6 µM | [8] 82.2 µM
inactive: [6] | [9] | [10]

COC(=O)CCCC(=O)OC
not listed: [3] | [5] | [10]
inactive: all other assays above

CC(=O)S[C@H](C(=O)N[C@H]1Cc2ccccc2[C@H]2CCC[C@@H](C(=O)O)N2C1=O)C(C)C
not listed: [5]
inactive: all other assays above

Cc1ccc(C(C)(C)C)c(O)c1
active: [2] 41.7 µM
not listed: [5]
inactive: all other assays above

CCc1cc(C2=C(C(=O)O)N(c3ccccc3C(F)(F)F)S(=O)(=O)c3ccccc32)cc2c1OCO2
active: [1] 78.8 µM | [2] 50 µM | [8] 3.3 µM
inactive: [4] | [6] | [7] | [9]

O=C(Oc1ccccc1)c1cccc(C(=O)Oc2ccccc2)c1
active: [2] 67.7 µM
not listed: [3] | [10]
inactive: all other assays above

CCCCCCCC(=O)OC
active: [1] 12.1 µM
not listed: [5]
inactive: all other assays above

CCCCC(CC)COC(=O)CCCCCCCC(=O)OCC(CC)CCCC (centres undefined)
active: [2] 50 µM
not listed: [3] | [5] | [10]
inactive: all other assays above

O=NO
not listed: [5]
inactive: all other assays above

CC(N)=O
active: [6] 0.256 µM
not listed: [3] | [5] | [10]
inactive: all other assays above

O=C1OC(c2ccc(O)cc2)(c2ccc(O)cc2)c2ccccc21
active: [1] 93.8 µM | [2] 50 µM | [4] 50 µM | [7] 50 µM
not listed: [3]
inactive: all other assays above

CN(C)C(=O)NC1(c2ccccc2)CCN(CCC[C@]2(c3ccc(Cl)c(Cl)c3)CCCN(C(=O)c3ccccc3)C2)CC1
active: [1] 18.8 µM | [4] 18.7 µM | [6] 12.5 µM | [9] 20.3 µM
not listed: [5]
inactive: all other assays above

O=C(O)CC(O)(CC(=O)O)C(=O)O
active: [2] 50 µM
not listed: [3] | [5] | [10]
inactive: all other assays above

CC1(C)C(=O)NC(=O)N1CO
active: [2] 50 µM
not listed: [3] | [5] | [10]
inactive: all other assays above
